V-ATPase pHluor: regulators of yeast V-ATPase proton transport; S. cerevisiae, pHLuorin cytosolic pH fluorescence; response, % at 10 µM; actives 0.37% (n = 350,000); AID 504577; in the data active means response mostly above about 7.3%, no sharp cut-off; inactive means mostly below about 5.4%; further: actives read high
TIM10 inh: TIM10 yeast growth inhibition; S. cerevisiae TIM10 strain growth, BacTiter-Glo luminescence, 24 h; inhibition, % at 10 µM; actives 1.4% (n = 330,000); AID 463195;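 active means inhibition of 40% or more at the single tested concentration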;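 further: wild-type TIM10 isogenic control strain grown at permissive 25 °C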
NLRP3 yeast inh: inhibitors of NALP3 inflammasome in yeast; Yeast reconstituted NLRP3/ASC/caspase-1, beta-gal luminescence, 24 h; inhibition, % at 10 µM; actives 0.39% (n = 330,000); AID 2825;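 active means inhibition of 50% or more; inactive means inhibition below 50%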;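 further: plate controls were induced DMSO wells for no effect and uninduced yeast grown without galactose for full effect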
NALP1 inh: inhibitors of NALP1 inflammasome in yeast; S. cerevisiae NALP1/ASC/caspase-1 growth, X-gal OD620, 72 h; inhibition, % at 10 µM; actives 0.61% (n = 280,000); AID 2071; in the data active means inhibition mostly above about 24%, no sharp cut-off; inactive means mostly below about 32%
tim23-1 inh: inhibits growth of tim23-1 mutant yeast | inhibition, % at 20 µM | actives 1.3% (n = 330,000) | AID 463212 | S. cerevisiae tim23-1 growth, BacTiter-Glo luminescence, 24 h;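 active means growth inhibition of the mutant yeast at or above 50%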;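 further: temperature-sensitive mutant grown at 25 °C; plate controls were DMSO-treated mutant yeast for no effect and medium wells lacking yeast for full effect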
tim10-1 inh: tim10-1 yeast growth inhibition; S. cerevisiae tim10-1 ts strain growth, BacTiter-Glo, 24 h; inhibition, % at 20 µM; actives 2.2% (n = 330,000); AID 463190;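 active means inhibition of at least 40%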;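 further: mutant grown at 25 °C; 0% = DMSO wells with yeast and 100% = wells holding no yeast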
NALP3 confirm: NALP3 inhibition confirmation in yeast. actives 81% (n = 1,300). AID 435006. yeast expressing human NALP3, luminescence. inhibition, % at 10 µM. shares compounds with NLRP3 yeast inh; in the data active means inhibition above about 48%
Casp1-ASC yeast: counter-screen for NALP3 inhibitors: yeast caspase-1-ASC | yeast expressing Caspase-1-ASC, luminescence counter screen | actives 66% (n = 1,000) | inhibition, % at 10 µM | shares compounds with NLRP3 yeast inh | AID 488784
NALP3 yeast rt: yeast NALP3 inhibition, confirmed on retest; shares compounds with NLRP3 yeast inh; yeast expressing human NALP3, luminescence read-out; AID 488794; inhibition, % at 10 µM; actives 53% (n = 1,000)
* marks the source's active call; other numbers are inactive results; x = no result shown. Hits are enriched below; roughly 4.2% of the tested compounds scored in any of these assays. Unless noted, no stated cut-off is given here; in the data, active means inhibition above about 50%; inactive means the rest.

SMILES | V-ATPase pHluor | TIM10 inh | NLRP3 yeast inh | NALP1 inh | tim23-1 inh | tim10-1 inh | NALP3 confirm | Casp1-ASC yeast | NALP3 yeast rt
CNC[C@@H]1OCc2ccccc2-c2ccccc2C(=O)N([C@H](C)CO)C[C@@H]1C | -1 | x | x | x | x | x | x | x | x
CC1CCN(c2ncnc3c2cnn3-c2ccccc2)CC1 | -1 | 14 | 53* | 20 | 26 | 8 | 60* | 47 | 38
Cc1ccc(N2CC(NC(=O)C3CC3)CC2=O)cc1 (configuration not stated) | -3 | -2 | -6 | x | -1 | -11 | x | x | x
Clc1ccc2nc(CSc3nc4ccccc4o3)cn2c1 | -1 | 19 | 57* | 7 | 14 | -5 | 73* | 69* | 60*
C[C@@H](C[C@@H](O)[C@H](O)C(C)(C)O)[C@@H]1CC[C@]2(C)C3=CC[C@H]4C(C)(C)C(=O)CC[C@]4(C)[C@H]3CC[C@@]12C | 2 | 18 | 62* | 44* | 28 | 12 | 76* | x | x
O=C(Nc1cc(Cl)ccc1-n1cncn1)c1ccc(Br)o1 | -2 | 0 | 16 | x | -1 | 5 | x | x | x
CSCSC1=C(C#N)C(c2ccc(Cl)cc2)C(C(C)=O)=C(C)N1 (configuration not stated) | x | 18 | 8 | 33 | 24 | 4 | x | x | x
CCOC(=O)c1[nH]c(C)c(CC(C)C)c1C | -4 | -6 | 25 | 3 | 10 | 2 | x | x | x
C[C@H]1CN=C(N(C)C)N1CCCCc1ccccc1 | 4 | -2 | 13 | x | -6 | -16 | x | x | x
COc1ccc(CC2NCCC3=CC(=O)CCC32)cc1O (configuration not stated) | -1 | 13 | -2 | x | 10 | -5 | x | x | x
Cc1ccc(C(=O)/C=C2/NC(=O)CS2)cc1 | 1 | 38 | 61* | 2 | 44 | 11 | 67* | 52* | 54*
O=C(CSc1ncn(-c2ccccc2)n1)Nc1ccc(Br)cn1 | -2 | 4 | 75* | 12 | 29 | 23 | 76* | 69* | 50*
CCOC(=O)c1ccc2nc3c(cc2c1)CCS3 | 2 | 14 | 56* | -8 | 29 | -5 | 66* | 66* | 46
COc1ccc(/C(N)=N/OC(=O)CCCc2ccccc2)cc1OC | -1 | 6 | 21 | 23 | 6 | 29 | x | x | x
O=C1/C(=C/c2ccccn2)SC(=S)N1c1ccc(O)cc1 | -1 | 11 | 70* | x | 14 | 11 | 75* | 56* | 49
Cc1ccc(C(=O)NCCCN2CCOCC2)c(Cl)c1 | 1 | -17 | 20 | 14 | -5 | -23 | x | x | x
COc1ccc(NC(=O)COC(=O)Cn2cnc3ccccc32)cc1 | 1 | 0 | -10 | x | 6 | 1 | x | x | x
COc1cc(CNCCCN2CCOCC2)cc(Cl)c1OCC(=O)NC(C)(C)C | -3 | -6 | -14 | 6 | -6 | -2 | x | x | x
c1ccc2c(c1)c1cccc3ccc4cccc2c4c31 | 0 | 19 | 4 | x | 19 | 1 | x | x | x
Cc1ccc2nc(NC(=O)Cc3cccs3)sc2c1 | -1 | 28 | 52* | 26 | 32 | 32 | 63* | 51* | 53*
CCCn1c2c(c(O)c(C(=O)Nc3nccs3)c1=O)CCCC2 | 3 | 19 | 8 | 7 | 31 | 23 | x | x | x
O=C(CN1C(=O)NC2(CCCC2)C1=O)NNC(=O)c1ccc(F)cc1 | -1 | 10 | 0 | x | -2 | -1 | x | x | x
Cc1ccc(NC(=O)Cc2csc(-c3ccccc3)n2)cc1F | 1 | 24 | 62* | 26 | 48 | -1 | 38 | 53* | 60*
O=C(Nc1ccccc1)Nc1cc(Cl)cc(Cl)c1 | 0 | 1 | 56* | 5 | -8 | -12 | 77* | 68* | 78*
COc1cc(C2C3=C(COC3=O)OC(C)(C)Oc3cc4c(cc32)OCO4)cc(OC)c1OC (configuration not stated) | -3 | x | x | x | x | x | x | x | x
SMILES | V-ATPase pHluor | TIM10 inh | NLRP3 yeast inh | NALP1 inh | tim23-1 inh | tim10-1 inh | NALP3 confirm | Casp1-ASC yeast | NALP3 yeast rt
Cc1c(NS(C)(=O)=O)cccc1-c1nc2cccnc2s1 | -6 | -7 | 24 | 7 | 17 | -1 | x | x | x
Oc1ccc(N=Cc2ccc(OCc3ccccc3)cc2)cc1 | 0 | -3 | 51* | 8 | 9 | 0 | 31 | x | x
CCn1c(-c2cc(-c3ccc(OC(C)C)cc3)nc3ccccc23)n[nH]c1=S | 0 | 30 | 54* | -17 | 42 | 39 | 37 | x | x
CC1CCC(NC(=O)COC(=O)CCC(=O)c2ccc(Cl)s2)CC1 (configuration not stated) | 3 | 14 | 5 | x | 17 | 16 | x | x | x
O=C1CSC(=S)N1c1cccc(O)c1 | -3 | 2 | 92* | 96* | 35 | 11 | 93* | 99* | 96*
CCC(C(=O)Nc1ccc([N+](=O)[O-])cn1)c1ccccc1 (configuration not stated) | -5 | 6 | 27 | 30 | 19 | 10 | x | x | x
CCN(CC)c1ccc2c(Cl)cc(=O)oc2c1 | x | 25 | 58* | 12 | 10 | -1 | 53* | 59* | 44
O=C(Nc1ccc([N+](=O)[O-])cc1Cl)c1cc(Cl)ccc1O | 5 | 21 | 96* | x | 23 | 30 | 99* | 100* | 97*
CCOC(=O)C(CN1CCCC1)c1ccccc1 (configuration not stated) | 3 | -6 | 7 | x | -5 | -3 | x | x | x
CC(C)(C)Nc1ncnc2c1cnn2-c1ccccc1 | -2 | -32 | 66* | x | 17 | -25 | 74* | 80* | 73*
CCc1noc(C)c1C(=O)Nc1ccc(C(F)(F)F)cc1 | 1 | 1 | 50* | 15 | -7 | 3 | 62* | 49 | 46
CCCN(C(=O)CSc1nc2ccccc2n1CC)C1CCS(=O)(=O)C1 (configuration not stated) | 1 | 5 | 4 | 21 | 10 | 11 | x | x | x
C=CCN1C(=O)C2(OCCCO2)c2cc(Cl)ccc21 | 5 | 5 | -3 | -10 | 4 | -4 | x | x | x
CC(=O)Nc1cccc(-c2nc3ccccc3s2)c1 | -3 | 8 | 54* | 4 | 39 | 16 | 46 | x | x
O=C(Cc1ccc(Cl)cc1)Nc1ccc(NC(=O)c2cccs2)cc1 | -1 | -9 | -13 | 5 | 7 | 12 | x | x | x
CN(C)c1ccc(N=Nc2cccc3ccoc23)cc1 | -2 | 19 | 60* | 9 | 20 | 28 | 68* | 45 | 41
CCOC(=O)c1ccc2c(c1)NCc1cccc(OC)c1O2 | -1 | 3 | 54* | 19 | 22 | 17 | 63* | 46 | 42
O=C(COc1ccc(Cl)cc1[N+](=O)[O-])NC1CCCCC1 | 0 | -16 | 53* | 6 | 8 | -16 | 48 | 58* | 47
COc1cc(CNCCNC(=O)c2nonc2N)ccc1OCc1ccc(Cl)cc1 | 0 | 21 | 8 | 7 | 28 | 38 | x | x | x

Assay outcomes deposited in PubChem BioAssay by several laboratories.
